Results reported in PubChem BioAssay AID1159580 (chemical genetic matrix, 2015).
Several values for one entry are separate records, joined by “and”; a condition that tells them apart may be missing. Equal entries are not always repeated. About 2,000 (36%) of roughly 5,500 compounds were called active. Another 18% or so got no clear call; they are omitted. No stated cut-off is given here; in the data, active means normalized growth mostly below about 0.91 (no sharp cut-off); inconclusive means no clear call, values can overlap the other calls; inactive means mostly above about 0.92. This is one part of the list.

Assay: chemical genetic growth profiling, strain panel (AID 1159580);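 further: tested at 20 µM; growth read once vehicle control cultures reached saturation at 30 °C; 1 = growth at the plate median or of vehicle wells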
Details: S. cerevisiae deletion strains, growth OD

Measured: normalized growth

NC(=O)c1cnccn1
inactive: locus YAL013W, strain DEP1, stronger effect = lower value 1.01 and 1.02 | locus YAL021C, strain ccr4, stronger effect = lower value 0.992 | locus YAL026C, strain drs2, stronger effect = lower value 1.01 | locus YAL030W, strain snc1, stronger effect = lower value 0.996 | locus YAL040C, strain CLN3, stronger effect = lower value 1 | locus YBL061C, strain skt5, stronger effect = lower value 0.988 | locus YBR009C, strain hhf1, stronger effect = lower value 1.01 | locus YBR021W, strain FUR4, stronger effect = lower value 1.02 | locus YBR023C, strain chs3, stronger effect = lower value 1.01 | locus YBR171W, strain sec66, stronger effect = lower value 0.968 | locus YBR229C, strain ROT2, stronger effect = lower value 1 | locus YBR231C, strain swc5, stronger effect = lower value 0.984 | locus YBR279W, strain paf1, stronger effect = lower value 1 | locus YCL011C, strain gbp2, stronger effect = lower value 1 | locus YCL016C, strain dcc1, stronger effect = lower value 1.01 | locus YCL029C, strain bik1, stronger effect = lower value 1 | locus YCL061C, strain MRC1 (second series), stronger effect = lower value 1.01 | locus YCL069W, strain vba3, stronger effect = lower value 1 | locus YCR088W, strain abp1, stronger effect = lower value 0.981 | locus YDL005C, strain med2, stronger effect = lower value 0.974 | locus YDL035C, strain GPR1, stronger effect = lower value 1.01 | locus YDL040C, strain nat1, stronger effect = lower value 0.984 | locus YDL074C, strain BRE1, stronger effect = lower value 1 | locus YDL101C, strain DUN1, stronger effect = lower value 1.01 | locus YDL134C, strain PPH21, stronger effect = lower value 1.01 | locus YDL185W, strain tfp1, stronger effect = lower value 1.02 | locus YDL192W, strain arf1, stronger effect = lower value 1.01 | locus YDR001C, strain nth1, stronger effect = lower value 0.996 | locus YDR069C, strain doa4, stronger effect = lower value 0.982 | locus YDR101C, strain arx1, stronger effect = lower value 1 | locus YDR137W, strain rgp1, stronger effect = lower value 0.98 | locus YDR150W, strain NUM1, stronger effect = lower value 0.993 and 1 | locus YDR159W, strain sac3, stronger effect = lower value 1 | locus YDR162C, strain NBP2, stronger effect = lower value 1.01 | locus YDR195W, strain ref2 0.905 | locus YDR297W, strain sur2, stronger effect = lower value 0.994 | locus YDR318W, strain mcm21, stronger effect = lower value 1.02 | locus YDR334W, strain swr1, stronger effect = lower value 0.98 | locus YDR335W, strain msn5, stronger effect = lower value 0.99 | locus YDR363W, strain ESC2, stronger effect = lower value 0.964 | locus YDR388W, stronger effect = lower value 1.01 | locus YDR392W, strain spt3, stronger effect = lower value 1.05 | locus YDR502C, strain sam2, stronger effect = lower value 1.01 | locus YEL003W, strain gim4, stronger effect = lower value 0.992 | locus YEL037C, strain rad23, stronger effect = lower value 0.995 | locus YEL061C, strain CIN8 (second series), stronger effect = lower value 0.994 | locus YEL061C, strain CIN8, stronger effect = lower value 1 | locus YER002W, strain NOP16, stronger effect = lower value 1.01 | locus YER015W, strain faa2, stronger effect = lower value 0.995 | locus YER016W, strain bim1, stronger effect = lower value 1 | locus YER110C, stronger effect = lower value 0.995 | locus YER111C, strain swi4, stronger effect = lower value 0.993 | locus YER155C, strain BEM2 (second series), stronger effect = lower value 0.955 | locus YER155C, strain BEM2, stronger effect = lower value 1.01 | locus YER167W, strain BCK2, stronger effect = lower value 1.01 | locus YFR010W, strain ubp6, stronger effect = lower value 0.979 | locus YGL078C, strain dbp3, stronger effect = lower value 0.993 | locus YGL086W, strain mad1, stronger effect = lower value 1.02 | locus YGL167C, strain pmr1, stronger effect = lower value 0.987 | locus YGL173C, strain kem1, stronger effect = lower value 0.983 | locus YGL227W, strain vid30, stronger effect = lower value 0.991 | locus YGL240W, strain doc1, stronger effect = lower value 0.959 | locus YGL248W, strain PDE1, stronger effect = lower value 1 | locus YGL253W, strain hxk2, stronger effect = lower value 1.02 | locus YGR135W, strain pre9, stronger effect = lower value 0.996 | locus YGR229C, strain SMI1, stronger effect = lower value 1.03 and 1.02 | locus YGR252W, strain gcn5, stronger effect = lower value 0.988 | locus YHR013C, strain ard1, stronger effect = lower value 0.966 | locus YHR027C, strain rpn1, stronger effect = lower value 0.995 | locus YHR030C, strain SLT2, stronger effect = lower value 1 and 1.07 | locus YHR079C, strain IRE1 (second series), stronger effect = lower value 1.01 | locus YHR079C, strain IRE1, stronger effect = lower value 1.03 | locus YHR094C, strain hxt1, stronger effect = lower value 0.999 | locus YHR129C, strain ARP1, stronger effect = lower value 0.996 | locus YHR142W, strain chs7, stronger effect = lower value 0.992 | locus YHR200W, strain rpn10, stronger effect = lower value 1 | locus YIL066C, strain RNR3, stronger effect = lower value 1.01 | locus YIL073C, strain SPO22, stronger effect = lower value 1.06 | locus YIL125W, strain kgd1, stronger effect = lower value 0.999 | locus YIR030C, strain dcg1, stronger effect = lower value 1 | locus YJL092W, strain hpr5, stronger effect = lower value 0.974 | locus YJL095W, strain BCK1 (second series), stronger effect = lower value 0.995 | locus YJL095W, strain BCK1, stronger effect = lower value 0.997 and 1.06 | locus YJL115W, strain asf1, stronger effect = lower value 0.995 | locus YJL129C, strain trk1, stronger effect = lower value 0.981 | locus YJL134W, strain LCB3, stronger effect = lower value 1.01 | locus YJL154C, strain vps35, stronger effect = lower value 0.991 | locus YJL164C, strain tpk1, stronger effect = lower value 1.01 | locus YJL166W, strain qcr8, stronger effect = lower value 0.969 | locus YJL168C, strain set2, stronger effect = lower value 1.01 | locus YJL187C, strain SWE1 (second series), stronger effect = lower value 1.01 | locus YJR043C, strain POL32, stronger effect = lower value 1 | locus YJR066W, strain TOR1, stronger effect = lower value 1
